# Screening results (PubChem BioAssay)
# NPC1 promoter act = qHTS Assay for NPC1 Promoter Activators; Huh7 NPC1 promoter luciferase reporter, 24 h; Potency, µM (titrated, usually from 9.22 µM), for the others: at the top dose activation, actives largely listed as activators; 2.4% of 320,000 active; AID 485313, 2010; also: % of control where 0% means no effect; nearly all actives have a fitted effect of over 60% in size
#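 Huh7 cells stably carrying NPC1 promoter–luciferase, plated in Opti-MEM with 10% FBS for 2 h, were exposed to compound in DMSO for 24 h at 37 °C; luciferase reagent was added for 10 min and luminescence read.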
# FLuc modulator = qHTS profiling assay for firefly luciferase inhibitor/activator using purifed enzyme and Km concentrations of substrates (counterscreen for miR-21 project). Luciferin 4-monooxygenase (Photinus pyralis), P08659. purified FLuc, Km substrates, luminescence inhibition. Potency, µM (highest dose often 57.5 µM), without a hit: at the top dose activity change, negative = inhibition, hits mostly inhibitors. 6.9% of 360,000 active;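 also: plate controls were vehicle for no effect and reference inhibitor for full effect; nearly all actives have a fitted effect of over 55% in size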
# Target sequence (P08659 whole entry, looked up): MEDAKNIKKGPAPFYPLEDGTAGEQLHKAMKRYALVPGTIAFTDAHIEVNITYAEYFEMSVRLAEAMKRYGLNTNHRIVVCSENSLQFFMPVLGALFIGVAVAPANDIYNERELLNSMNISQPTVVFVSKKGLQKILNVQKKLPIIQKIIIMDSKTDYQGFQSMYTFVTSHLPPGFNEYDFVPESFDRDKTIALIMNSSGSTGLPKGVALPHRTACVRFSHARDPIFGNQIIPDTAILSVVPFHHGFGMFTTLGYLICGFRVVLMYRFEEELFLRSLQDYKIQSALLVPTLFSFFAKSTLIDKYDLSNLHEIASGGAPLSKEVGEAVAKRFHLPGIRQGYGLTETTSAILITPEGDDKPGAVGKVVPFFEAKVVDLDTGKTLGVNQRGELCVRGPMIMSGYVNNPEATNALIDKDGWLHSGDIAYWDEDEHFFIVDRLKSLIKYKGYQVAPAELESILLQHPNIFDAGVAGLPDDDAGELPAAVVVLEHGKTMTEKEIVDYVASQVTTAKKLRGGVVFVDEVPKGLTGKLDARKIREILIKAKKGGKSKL
#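 Purified P. pyralis luciferase, 10 nM final, with Km-level 10 uM D-luciferin and 10 uM ATP in 50 mM Tris acetate pH 7.5, 10 mM Mg acetate, 0.01% Tween-20, 0.05% BSA; 6-point qHTS titration about 60 µM downward; luminescence read.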
# Rab9 prom act = qHTS Assay for Rab9 Promoter Activators | Huh7 Rab9 promoter-luciferase reporter, luminescence, 24 h | Potency, µM (highest dose often 9.22 µM), without a hit: at the top dose activation, negative = inhibition, hits mostly activators | 2.8% of 320,000 active | AID 485297, 2010; also: % of control where 0% means no effect; nearly all actives have a fitted effect of over 60% in size
#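 Luminescence from Amplite-detected luciferase (10 minutes, ambient) reports Rab9 promoter activation. Before that, stable Rab9-luciferase Huh7 cells (1500/well, reduced-serum OP-MEM I plus 10% FBS) were exposed to compound for 24 hours at 37C.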
# ELG1 repair inh = qHTS screen for small molecules that inhibit ELG1-dependent DNA repair in human embryonic kidney (HEK293T) cells expressing luciferase-tagged ELG1 | Potency, µM (titrated, usually from 46.1 µM), inactives show at the highest dose activity change, negative = inhibition, hits mostly inhibitors | HEK293T ELG1-luciferase reporter, luminescence, 16 h; DNA damage induced by 5-fluorouridine | 2.3% of 330,000 active; also: % is scaled to controls: 0 for no effect and ±100 for the full control effect; nearly all actives have a fitted effect of over 55% in size
#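 In this reporter screen, reduction of luminescence relative to DMSO vehicle indicated activity. Compounds and 5-fluorouridine were added together to 2,000 cells per well, incubated for 16 hr at 37 °C, then developed with ONE-Glo.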
# SMN2 splice up = qHTS Assay for Enhancers of SMN2 Splice Variant Expression; HEK293 SMN2-luciferase splicing reporter, luminescence, 30-36 h; 2.8% of 210,000 active; Potency, µM (highest dose often 46.1 µM), for inactives: at the top dose activity change, positive = activation, most hits filed as activators; AID 1458, 2008; also: % of control where 0% means no effect; nearly all actives have a fitted effect of over 55% in size
#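 qHTS luciferase splicing reporter: luminescence rises when SMN2 exon 7 is included in transfected HEK293 cells. Compound exposure lasted 30-36 h at 37C, with 4.5 mM final sodium butyrate as control, followed by a ONE-Glo read.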
# ELG1 genotoxic = qHTS screen for small molecules that induce genotoxicity in human embryonic kidney (HEK293T) cells expressing luciferase-tagged ELG1; 1.3% of 330,000 active; HEK293T ELG1-luciferase reporter, luminescence, 16 h; Potency, µM (highest dose often 46 µM), for inactives: at the highest dose activity change, positive = activation, hits mostly activators; also: % of control where 0% means no effect; nearly all actives have a fitted effect of over 60% in size
#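 Cells (2,000/well) expressing the ELG1-luciferase fusion are dosed by pin tool and kept 16 hr at 37 °C, 5% CO2. Signal comes from ONE-Glo luciferase reagent after 30 min at room temperature.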
# Numbers without * were called inactive; ? = inconclusive; nt = no result shown; [ ] = remark or other dose. Shown are actives, neighbours in structure and some others; about 9.2% of the full set was active somewhere. Calls follow the shape of the dose curve; as a rule, active = well fitted curve in the direction sought with a large enough effect; inconclusive = small, poorly fitted or top-dose-only effect, or another doubt; inactive = no such curve, though single readings can be large; an effect the other way counts as inactive or inconclusive. Potency is read from the fitted curve at half-maximal effect.
SMILES,NPC1 promoter act,FLuc modulator,Rab9 prom act,ELG1 repair inh,SMN2 splice up,ELG1 genotoxic
O=S(=O)(/N=C(/Nc1nccs1)c1ccc(F)cc1)c1ccccc1,nt,nt,nt,-7.9%,nt,-0.1%
Oc1ccc(/C=N/NC(=S)Nc2cccnc2)c(O)c1O,-3.0%,19µM*,-3.4%,14.6µM*,nt,-17.2%
COc1ccc(C(=O)OCC(=O)NCC2CCCO2)c(F)c1 (stereo not given),0.1%,0.9%,-4.0%,11.2%,nt,-0.1%
Cc1nn(-c2ccccc2)c(/N=C/c2ccccc2O)c1-c1ccccc1,2.24µM*,-14.9%,2.82µM*,?,11.2µM*,?
Cc1ccc2nc(N(Cc3cccnc3)C(=O)c3ccc4c(c3)OCCO4)sc2c1,nt,-15.2%,nt,nt,nt,nt
Cc1nnc(-c2ccccc2)o1,-0.1%,-0.1%,0.6%,6.8%,nt,2.7%
Cc1ccc(CSc2nc3ccncc3[nH]2)cc1,?,2.69µM*,?,?,7.08µM*,?
Oc1ccccc1-c1nc(NCc2ccco2)c2ccccc2n1,0.3%,0.9%[2.3 µM],0.7%,-17.0%,5.1%,0.0%
Cc1ccc(-n2ncc3c(N4CCN(C)CC4)ncnc32)cc1C,nt,4.26µM*,nt,nt,nt,nt
Cc1sc2nc(SCC(=O)N(C)c3ccccc3)n(C)c(=O)c2c1C,0.4%,0.7%,8.3%,?,nt,-11.5%
O=C(Nc1nnc(-c2ccccc2)o1)C1CCCN1S(=O)(=O)c1cccs1 (stereo not given),-0.8%,-1.9%,-1.4%,-10.3%,nt,-1.1%
CCc1noc(C)c1C(=O)NNC(=O)COc1ccc(C)cc1,-6.9%,3.8%,-4.6%,-2.5%,nt,1.2%
Cc1ccc(N/N=C/c2ccncc2)cc1,?,12µM*,3.16µM*,?,nt,?
CSCCC(Nc1ncnc2ccc(Br)cc12)C(=O)O (stereo not given),0.3%,1.3%,0.3%,0.0%,5.5%,0.2%
Cc1c(CC(=O)O)c(=O)oc2cc(OCc3ccc(Cl)cc3)ccc12,12.0%,8.49µM*,14.6%,?,nt,6.3%
C[C@H](CO)N1C[C@H](C)[C@@H](CN(C)CC2CCCCC2)Oc2c(NS(=O)(=O)c3ccc(F)cc3)cccc2C1=O,nt,nt,nt,?,nt,4.8%
Cc1ccnc(NC(=O)c2cccc(NC(=O)COc3ccccc3)c2)c1,-3.3%,16.9µM*,4.4%,12.3%,28.9%,3.7%
O=C(COc1ccccc1Cl)N1CCc2ccccc21,2µM*,6.75µM*,1.26µM*,?,nt,9.2µM*
CCNC(=O)COc1ccc(-c2ccccc2)cc1,?,19µM*,?,?,?,?
COc1cc(N=c2c([N+](=O)[O-])nn(-c3ccc4c(c3)OCCO4)n2O)cc(OC)c1,28.6%,?,?,?,12.6µM*,14.9%
CN(C(=O)CSc1nc2ccc(NC(=O)c3cccs3)cc2s1)c1ccccc1,nt,-16.4%,nt,nt,nt,nt
CCOC(=O)c1c(C)oc(NC(=O)COc2ccc(Cl)cc2C)c1C#N,-0.2%,?,0.3%,20.6µM*,11.5%,3.4%
CCN(CC)c1ccc(/C=N/N=C(c2ccccc2)c2ccccc2)c(O)c1,-0.8%,0.5%,-3.7%,-8.1%,-29.4%,-1.6%
CCOc1cc(C(=O)Nc2cc(C)ccn2)cc(OCC)c1OCC,0.3%,3.5%,1.1%,?,-6.1%,-16.0%
O=C(/C=C/c1ccc(NC(=O)c2ccccc2-c2ccccc2C(=O)O)cc1)c1ccccc1,7.0%,19µM*,21.2%,1.7%,nt,-4.6%
SMILES,NPC1 promoter act,FLuc modulator,Rab9 prom act,ELG1 repair inh,SMN2 splice up,ELG1 genotoxic
Cc1noc2ncc(C(=O)c3cc(F)ccc3O)cc12,0.1%,-0.5%,3.7%,-0.8%,-0.7%,-0.3%
Cc1cc(=O)n2c(nc3ccccc32)[nH]1,-1.0%,-19.4%,3.1%,5.9%,-47.5%,5.5%
Cc1ccc(-c2nn(-c3ccccc3)cc2CN(Cc2ccccc2)C(=O)c2ccco2)o1,-0.2%,-2.5%,1.8%,18.4µM*,-35.8%,-38.3%
Cc1ccnc(NC(=O)c2ccc(C(=O)c3ccccc3)cc2)c1,3.55µM*,0.953µM*,2µM*,?,nt,?
Cc1ccc(/C=C2\SC(=S)N(CCCC(=O)Nc3ccccc3C(=O)O)C2=O)cc1,3.1%,3.8%,-1.9%,-0.4%,nt,10.6%
CC(C)NC(=O)C(c1ccc(F)cc1)N(C(=O)CCC(=O)Nc1ccccn1)C1CCCCC1 (stereo not given),15.4%,-1.0%,-3.6%,9.6%,nt,2.7%
O=C(NCCc1ccccc1)c1ccc(-c2ccccc2C(F)(F)F)o1,-2.6%,?,-0.7%,24.5%,8.5%,1.3%
COc1ccc(/C=N/OC/C(O)=C(\C#N)c2nc3ccccc3[nH]2)cc1OC,-1.7%,5.1%,-0.2%,2.4%,25.1%,1.2%
Cc1cc(/C=C(\C#N)C(=O)NC2CC2)c(C)[nH]1,3.98µM*,12µM*,3.16µM*,?,11.2µM*,?
CCc1cccc2c(C(=O)COC(=O)c3cnc(C)cn3)c[nH]c12,-1.2%,-3.2%,-5.0%,-1.6%,nt,-1.0%
Cc1ccc(-c2nnc(N3CCCCCC3)c3ccccc23)cc1,14.5%,19µM*,9.2%,-2.7%,nt,1.2%
CNc1nc(-c2ccc3c(c2)CCN3C(=O)c2ccccc2C)cs1,3.98µM*,7.57µM*,2.24µM*,?,22.4µM*,?
CN1CCSc2ccc(C(=O)Nc3cc(F)ccc3F)cc21,1.26µM*,2.13µM*,0.891µM*,?,nt,2.59µM*
COc1ccc(NC(=O)c2ccc3c(c2)OCO3)cc1[N+](=O)[O-],2.82µM*,?,3.16µM*,?,?,?
COc1ccc(NC(=O)Nc2ccc(N(C)C)cc2)cc1,2.51µM*,3.01µM*,2.24µM*,?,12.6µM*,?
O=C(/C=C\c1cn(-c2ccccc2)nc1-c1ccccc1)Nc1nccs1,10.9%,?,-0.7%,-5.4%,2.3%,9.5%
CCC(=O)Nc1ccc(NC(=O)c2ccc3c(c2)OCO3)cc1,-2.4%,-18.8%,-5.7%,?,-1.1%,14.3%
Cc1ccccc1N=Nc1c(C)[nH]n(C(N)=S)c1=O,10.1%,?,1.1%,?,-2.7%,0.2%
